Assay [1] is described as follows: Nuclear factor erythroid 2-related factor 2/antioxidant responsive element (Nrf2/ARE) small molecule agonists: qHTS cell viability counter screen in human keratinocytes (AID 1919968; active = well fitted cell-killing curve with a large enough effect in the repeat runs; note: nearly all actives have a fitted effect of over 55% in size; note: potency is the fitted concentration of half-maximal effect). Summed up: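 Cells of the KeratinoSens line were plated at 1,500 per well and left for 5 h before compound transfer from DMSO stocks. After a 23 h incubation (37 C, 5% CO2), CellTiter-Fluor was added. Signal was taken as fluorescence intensity 1 h later.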

Assay [2] is described as follows: Nuclear factor erythroid 2-related factor 2/antioxidant responsive element (Nrf2/ARE) small molecule agonists: luciferase reporter gene qHTS assay in human keratinocytes (AID 1919969). Note: nearly all actives have a fitted effect of over 35% in size. Note: potency is the fitted concentration of half-maximal effect.
The nature of assay [3]: G protein-coupled receptor (GPCR) small molecule agonists, calcium flux assay: HEK293 wild type cell line counter screen (AID 1920065). Summed up: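 Tox21 10K compounds, 15 concentrations each in triplicate, pin-transferred in DMSO onto dye-loaded cells; kinetic read at 480/540 nm for 3 min, 1 s intervals.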
Assay [4] can be described thus: p53 small molecule agonists, cell-based qHTS assay with human liver microsomes (AID 1963577).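 Note: p53 response element beta-lactamase reporter cells with liver microsomes plus NADPH.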 Summed up: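 16 h, 37 C exposure of p53RE-bla cells to compounds with human liver microsomes and NADPH (0.5 mg/mL final each); detection via LiveBLAzer mixture, 2 h dark at room temperature.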
Assay [5] in a line: p53 small molecule agonists, cell-based qHTS assay with rat liver microsomes (AID 1963578). Summed up:
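With rat liver microsomes and NADPH present (0.5 mg/mL final each), p53RE-bla cells are treated with compound for 16 h at 37 C. LiveBLAzer detection mixture is then applied for 2 h at room temperature in the dark.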

The nature of assay [6]: p53 small molecule agonists, cell-based qHTS assay with human liver microsomes: qHTS cell viability counter screen (AID 1963579). Note: nearly all actives have a fitted effect of over 45% in size. Note: potency is the fitted concentration of half-maximal effect. The method, boiled down:
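In this multiplexed counter screen, the reporter plates were subsequently treated with CellTiter-Glo so that cell viability, reflected by luminescence, could be recorded for p53RE-bla cells dosed 16 h with compounds under microsomal activation (HLM and NADPH).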

Assay [7] in a line: p53 small molecule agonists, cell-based qHTS assay: qHTS cell viability counter screen (AID 1963581). Note: nearly all actives have a fitted effect of over 45% in size. Note: potency is the fitted concentration of half-maximal effect. The method, boiled down:
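ATP content measured by luminescence in HCT-116 p53RE-bla cells treated 16 h at 37 C, same wells as the reporter screen.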

Assay [8] can be described thus: p53 small molecule agonists, cell-based qHTS assay (AID 1963582; active = well fitted activation curve with a large enough effect in the signal ratio in the repeat runs, not every such curve was filed as active; the % refers to the signal ratio). Summed up: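 16 h compound exposure (37 C) of p53 response element–bla cells, preceded by 5 h recovery at 37 C/5% CO2; read-out via LiveBLAzer B/G FRET substrate, 2 h RT, fluorescence intensity.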
Assay [9] concerns the target 5-hydroxytryptamine receptor 2A (Homo sapiens) (UniProt P28223). Put plainly: 5-hydroxytryptamine receptor 2A (HTR2A) small molecule antagonists, cell-based qHTS assay (AID 1963586). Note: nearly all actives have a fitted effect of over 45% in size. Summed up: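 CHO cells stably expressing human HTR2A were plated for 18 h at 37 C, then loaded with calcium dye for 1 h. Compounds were preincubated 5 min at room temperature before DOI (4 nM solution) was added. Kinetic fluorescence was read for 3 min.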

For assay [10] the target is unchanged. The experiment in a line: 5-hydroxytryptamine receptor 2A (HTR2A) small molecule agonists, cell-based qHTS assay (AID 1963587). Note: nearly all actives have a fitted effect of over 30% in size. The method, boiled down:
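Kinetic calcium-flux fluorescence (2 min, 1 sec intervals) after compound addition in agonist mode. HTR2A-CHO cells were cultured 18 h, then dye-loaded 1 h at 37 C.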

Assay [11] deals with Muscarinic acetylcholine receptor M1 (Homo sapiens) (UniProt P11229). The experiment in a line: Cholinergic receptor muscarinic 1 (CHRM1) small molecule antagonists, cell-based qHTS assay (AID 1963588). Note: nearly all actives have a fitted effect of over 40% in size. Note: potency is the fitted concentration of half-maximal effect. The method, boiled down: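 Compounds were tested at 15 concentrations in three independent runs. Dye-loaded CHRM1-CHO cells were exposed 5 min at room temperature before stimulation by acetylcholine added at 50nM. Intracellular calcium was read kinetically on FDSS for 3 min.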
Muscarinic acetylcholine receptor M1 (Homo sapiens), sequence (P11229 whole entry, looked up): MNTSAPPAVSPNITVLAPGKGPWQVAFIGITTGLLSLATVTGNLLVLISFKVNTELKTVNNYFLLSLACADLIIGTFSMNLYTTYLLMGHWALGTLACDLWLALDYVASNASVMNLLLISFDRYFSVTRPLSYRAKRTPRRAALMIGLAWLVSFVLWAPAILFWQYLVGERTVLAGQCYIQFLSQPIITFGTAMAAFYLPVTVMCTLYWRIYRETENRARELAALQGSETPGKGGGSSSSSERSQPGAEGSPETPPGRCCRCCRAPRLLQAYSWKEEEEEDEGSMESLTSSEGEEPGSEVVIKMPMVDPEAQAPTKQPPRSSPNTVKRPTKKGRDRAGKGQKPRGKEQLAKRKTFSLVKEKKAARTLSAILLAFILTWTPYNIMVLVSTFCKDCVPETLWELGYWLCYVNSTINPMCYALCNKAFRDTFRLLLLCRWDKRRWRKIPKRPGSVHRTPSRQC

For assay [12] the target is unchanged. Put plainly: Cholinergic receptor muscarinic 1 (CHRM1) small molecule agonists, cell-based qHTS assay (AID 1963589). Note: nearly all actives have a fitted effect of over 35% in size. The method, boiled down: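 Homogeneous fluorescence calcium flux, agonist mode. Human M1-expressing CHO cells; compound dosed at 15 concentrations, three independent runs; signal sampled every 1 sec.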
A short description of assay [13]: cAMP Responsive Elements (CRE) small molecule agonists, cell-based qHTS assay (AID 1963590). The method, boiled down: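 HEK 293T cells stably bearing CRE-bla were plated at 2,000 cells per well and rested 18 h. Compounds, positive controls or DMSO were added for 3 h at 37 C. LiveBLAzer B/G substrate was then loaded for 2 h at room temperature.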
A short description of assay [14]: cAMP Responsive Elements (CRE) small molecule antagonists, cell-based qHTS assay (AID 1963591; active = well fitted inhibition curve with a large enough effect in the signal ratio in the repeat runs, not every such curve was filed as active; the % refers to the signal ratio). Summed up: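 First, CRE-bla HEK293T cells settled 18 h at 37 C. Next, compound and 0.25 uM final NKH477 were applied for 3 h. Last, LiveBLAzer B/G substrate was loaded for 2 h at room temperature.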
In assay [15] the target is Beta-2 adrenergic receptor (Homo sapiens) (UniProt P07550). The experiment in a line: Adrenergic beta2 receptor (ADRB2) small molecule antagonists, cell-based qHTS assay (AID 1963592). Note: series mostly up to about 92 µM; nearly all actives have a fitted effect of over 50% in size. Summed up:
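Assay format: CHO-ADRB2 cells, 18-20hr seeding at 37C/5% CO2, then compound plus 1nM isoproterenol agonist mix for 0.5hr RT. Homogeneous time-resolved fluorescence cAMP detection after 1hr, expressed as 665/615 nm ratio.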

The target is the same in assay [16]. Put plainly: Adrenergic beta2 receptor (ADRB2) small molecule agonists, cell-based qHTS assay (AID 1963593).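 Note: CHO cells stably overexpressing human ADRB2.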 Summed up: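 CHO cells stably over-expressing ADRB2 were plated overnight at 37C, then dosed with compounds plus a stimulation mix containing 100uM IBMX and 25uM Ro-20-1724 for 0.5hr at room temperature. cAMP was measured by HTRF competition, 1hr.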
Assay [17] has as its target D(2) dopamine receptor (Homo sapiens) (UniProt P14416). The experiment in a line: Dopamine D2 receptor (DRD2) small molecule agonists, cell-based qHTS assay (AID 1963594). Note: nearly all actives have a fitted effect of over 35% in size. The method, boiled down: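 cAMP accumulation in DRD2-HEK293 cells measured by HTRF after 1 h detection; compounds added 10 min before NKH477 (200nM […]) forskolin-analogue stimulation, 30 min at room temperature, with Ro20-1724 present at 0.1 mM final.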

The nature of assay [18]: p53 small molecule agonists, cell-based qHTS assay with rat liver microsomes: qHTS cell viability counter screen (AID 1963580). Note: nearly all actives have a fitted effect of over 45% in size. Note: potency is the fitted concentration of half-maximal effect. The method, boiled down:
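Cytotoxicity counter screen: intracellular ATP read by CellTiter-Glo luminescence in the p53 reporter wells. HCT-116 p53RE-bla cells were treated for 16 h at 37 C alongside rat liver microsomes and NADPH, each 0.5 mg/mL final.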

Assay [19] addresses D(2) dopamine receptor (Homo sapiens) (UniProt P14416). Put plainly: Dopamine D2 receptor (DRD2) small molecule antagonists, cell-based qHTS assay (AID 1963595; active = well fitted inhibition curve with a large enough effect in the signal ratio in the repeat runs, with a control signal flat; the % refers to the signal ratio; note: potency is the fitted concentration of half-maximal effect). Summed up: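 Antagonist mode in DRD2-HEK293 cells: after compound addition with 0.1 mM Ro20-1724, cells received quinpirole (12 nM) and NKH477 (200 nM) for 30 min at room temperature; HTRF cAMP read after 1 h detection.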

Experimental findings from PubChem BioAssay (Tox21) are described below.

Where “and” joins values, the source holds several entries; their conditions need not be identical. Equal entries are not always repeated. Results filed as inconclusive are left out. The source holds several records for some structures; these can differ, active in one and inactive in another. Calls of active or inactive are those of the source. Unless noted, calls come from the whole dose curve.

D(2) dopamine receptor (Homo sapiens), sequence (P14416 whole entry, looked up): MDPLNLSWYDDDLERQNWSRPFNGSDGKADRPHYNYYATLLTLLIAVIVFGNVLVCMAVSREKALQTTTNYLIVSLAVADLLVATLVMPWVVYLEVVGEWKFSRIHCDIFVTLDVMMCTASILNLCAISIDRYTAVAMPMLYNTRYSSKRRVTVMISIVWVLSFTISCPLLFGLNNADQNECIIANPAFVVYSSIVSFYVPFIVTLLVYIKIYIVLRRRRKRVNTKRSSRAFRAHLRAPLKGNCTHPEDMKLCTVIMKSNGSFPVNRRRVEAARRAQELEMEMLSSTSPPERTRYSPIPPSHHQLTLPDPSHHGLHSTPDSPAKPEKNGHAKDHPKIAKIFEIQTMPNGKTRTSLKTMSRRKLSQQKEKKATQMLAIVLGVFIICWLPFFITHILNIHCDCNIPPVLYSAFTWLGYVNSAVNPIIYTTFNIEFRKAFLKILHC
Beta-2 adrenergic receptor (Homo sapiens), sequence (P07550 whole entry, looked up): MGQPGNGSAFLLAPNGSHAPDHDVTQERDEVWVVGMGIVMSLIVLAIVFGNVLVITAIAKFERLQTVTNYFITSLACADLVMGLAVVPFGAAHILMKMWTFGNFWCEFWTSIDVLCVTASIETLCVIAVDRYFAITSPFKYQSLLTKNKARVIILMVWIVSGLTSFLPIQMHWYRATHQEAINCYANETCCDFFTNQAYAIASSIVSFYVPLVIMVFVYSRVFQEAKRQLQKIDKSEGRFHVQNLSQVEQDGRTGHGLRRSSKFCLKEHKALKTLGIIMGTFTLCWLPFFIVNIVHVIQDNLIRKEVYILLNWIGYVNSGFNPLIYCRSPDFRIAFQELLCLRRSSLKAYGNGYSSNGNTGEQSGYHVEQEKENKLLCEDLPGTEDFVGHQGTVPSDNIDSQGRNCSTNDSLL
5-hydroxytryptamine receptor 2A (Homo sapiens), sequence (P28223 whole entry, looked up): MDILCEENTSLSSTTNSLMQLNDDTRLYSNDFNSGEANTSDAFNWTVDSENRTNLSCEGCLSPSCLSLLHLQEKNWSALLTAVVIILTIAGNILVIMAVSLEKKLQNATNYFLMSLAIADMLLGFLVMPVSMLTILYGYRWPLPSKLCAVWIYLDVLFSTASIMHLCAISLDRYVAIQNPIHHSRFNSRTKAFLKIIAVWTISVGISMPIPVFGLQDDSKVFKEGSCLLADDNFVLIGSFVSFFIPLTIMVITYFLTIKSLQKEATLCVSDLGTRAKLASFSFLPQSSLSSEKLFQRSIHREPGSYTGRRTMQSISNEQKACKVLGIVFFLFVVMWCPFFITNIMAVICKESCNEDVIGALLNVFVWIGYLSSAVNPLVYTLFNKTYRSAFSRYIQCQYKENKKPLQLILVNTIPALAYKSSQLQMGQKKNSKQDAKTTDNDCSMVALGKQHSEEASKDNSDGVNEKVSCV

Turning to `CC(C)N=C(N)/N=C(\N)Nc1ccc(Cl)cc1`, the Potency entry in assay [1], in assay [2], in [3], in [4], in assay [5] and in [6] was “inactive” each time. Moreover, the Potency entry in [7], in [8], in [9], in assay [10], in [12] and in assay [13] was “inactive” each time. Also, the Potency entry in assay [14], in [15], in assay [16] and in [17] was “inactive” in each case. Besides, the Potency in [11] is 0.729 µM (active).
Regarding `CC(C)=CCCC(C)CC=O` (stereo unspecified), the Potency result in assay [1], in assay [2], in assay [3], in assay [4], in [5] and in [6] was “inactive” throughout. The Potency result in [18], in [7], in assay [8], in assay [13], in assay [14] and in assay [15] was “inactive” throughout. The Potency entry in assay [16], in [17] and in assay [19] was “inactive” in each case.
Take `CC1=NN(c2ccc(S(=O)(=O)O)cc2)C(=O)C1`: the Potency entry in assay [1], in assay [2], in assay [3], in assay [4], in assay [5] and in assay [6] was “inactive” in each case. For the same compound, the Potency result in assay [7], in [8], in assay [9], in assay [10], in assay [11] and in assay [13] was “inactive” each time. The Potency entry in assay [15], in assay [16], in assay [17] and in assay [19] was “inactive” in each case.
Take `Cn1cnc([N+](=O)[O-])c1Sc1ncnc2nc[nH]c12`: the Potency result in assay [1], in assay [3], in assay [4], in assay [5], in [6] and in assay [18] was “inactive” in each case. Also, the Potency result in assay [7], in assay [13], in assay [14], in assay [15], in assay [17] and in assay [19] was “inactive” in each case. For the same compound, the Potency in assay [2] was 27.1 µM (active) and inactive.
`O=c1[nH]c(=O)c2ccccc2o1`: the Potency entry in assay [1], in [2], in assay [3], in assay [4], in [5] and in assay [6] was “inactive” each time. The Potency result in assay [18], in assay [7], in assay [9], in [10], in [11] and in assay [12] was “inactive” throughout. Besides, the Potency result in assay [13], in assay [14], in assay [15], in assay [16], in assay [17] and in assay [19] was “inactive” in each case.
As to `CCOC(/C=C(\C)CCC=C(C)C)OCC`, the Potency result in assay [1], in assay [2], in [3], in [4], in [6] and in assay [18] was “inactive” in each case. Further, the Potency entry in assay [7], in assay [8], in [9], in assay [10], in [11] and in assay [12] was “inactive” throughout. Moreover, the Potency entry in [13], in assay [14], in assay [15], in [16], in assay [17] and in assay [19] was “inactive” throughout.
Take `CCCCC(CC)COC(=O)CC(C(=O)OCC(CC)CCCC)S(=O)(=O)O` (stereo unspecified): the Potency in assay [1] is 26.3 µM (active); in assay [6], 44 µM (active) and inactive; in [18] it was 35 µM (active); in assay [7] it was 39.2 µM (active); in assay [19], “inactive and 61.1 µM (active)”. The Potency result in assay [2], in assay [3], in [4], in [5], in [9] and in assay [14] was “inactive” each time. Also, the Potency entry in [15], in assay [16] and in assay [17] was “inactive” in each case.
